Source: PubChem
An excerpt weighted towards active compounds, which were near 2.4% of everything screened.
M1 ag parental – counter-screen for M1 agonists: effect in parental CHO-K1 cells | activation, % at 3 µM | AID 602248, 2012 | Fluo-8 calcium fluorescence; scaled to maximal ATP response, vehicle zero | hit rate 0.48% among 360,000; in the data active means activation above about 15%;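 further: untransfected CHO-K1 host cells lacking M1 receptor as counterscreen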
CHRM1 antagonist – human M1 muscarinic receptor antagonists, primary screen, CHO-K1 cells, Fluo-8 calcium fluorescence, 1536-well; CHO-K1 hM1, ACh EC80 antagonist; inhibition, % at 3 µM; hit rate 1.3% among 360,000;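 active means percent inhibition above its own plate's cutoff, namely the mean of that plate's compound wells plus 3 SD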;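 further: peak over basal fluorescence ratio during 140 s after agonist addition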
Target sequence (P11229 whole entry, looked up): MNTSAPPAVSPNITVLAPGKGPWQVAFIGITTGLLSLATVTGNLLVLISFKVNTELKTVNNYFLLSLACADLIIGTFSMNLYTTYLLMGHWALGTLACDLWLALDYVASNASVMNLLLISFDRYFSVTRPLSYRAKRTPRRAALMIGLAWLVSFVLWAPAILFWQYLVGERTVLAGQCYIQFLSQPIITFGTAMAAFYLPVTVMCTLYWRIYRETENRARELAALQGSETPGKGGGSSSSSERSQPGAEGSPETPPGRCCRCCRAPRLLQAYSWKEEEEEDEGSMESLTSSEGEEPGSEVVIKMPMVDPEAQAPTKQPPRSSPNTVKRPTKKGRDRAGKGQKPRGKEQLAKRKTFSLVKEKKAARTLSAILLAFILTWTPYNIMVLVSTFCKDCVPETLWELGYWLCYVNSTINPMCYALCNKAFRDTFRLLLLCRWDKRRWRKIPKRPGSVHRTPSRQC
CHO-K1 Ca PAM – nonselective calcium activators in parental CHO-K1 cells, primary screen, counter-screen for M1 PAM project, cell-based, Fluo-8 calcium fluorescence, full deck, 1536-well | ATP EC20; 0% at ATP EC20, 100% at ATP max | hit rate 0.02% among 360,000 | activation, % at 3 µM;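 active means activation above the run cutoff, the mean activation of all test compounds plus 3 SD, cut at about 40% in these data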;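 further: peak over basal fluorescence ratio in a 140 s read after ATP addition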
CHO-K1 Ca antag – M1 antagonist counterscreen hit in parental CHO-K1 cells | ATP-induced calcium, Fluo-8 fluorescence | inhibition, % at 3 µM | AID 602250 | hit rate 0.6% among 360,000;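 active means inhibition above a per-plate cutoff, the plate's mean sample inhibition plus 3 SD, cut at about 24% in these data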
M1 ag – human M1 muscarinic receptor agonists, primary screen, Fluo-8 calcium fluorescence, CHO-K1 cells, HTS; Muscarinic acetylcholine receptor M1 (Homo sapiens), P11229; CHO-K1 hM1, agonist mode; 0% DMSO, 100% acetylcholine EC100; activation, % at 3 µM; hit rate 0.33% among 360,000; AID 588814, 2011;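 active means activation above the run's mean compound activation plus 3 SD, cut at about 16% in these data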;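 further: peak over basal fluorescence ratio within a 140 s kinetic read after compound addition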
CHRM1 PAM – human M1 muscarinic receptor positive allosteric modulators, primary screen, CHO-K1 cells, Fluo-8 calcium fluorescence, 1536-well | activation, % at 3 µM | AID 588819, 2011 | hit rate 0.088% among 360,000 | CHO-K1 hM1, ACh EC20; 0% = ACh EC20, 100% = maximal ACh | Muscarinic acetylcholine receptor M1 (Homo sapiens), P11229; in the data active means activation above about 19%, passing the limit was not always enough
Of the large screens only hits and unclear results are named; the others gave an inactive call.

CC(Sc1nnc(CN2CCCC2)n1Cc1ccccc1)C(=O)Nc1ccc(F)cc1Cl (stereo not drawn)	CHO-K1 Ca antag 24
COc1ccccc1CNS(=O)(=O)c1ccc2c(c1)CC(C)N2C(=O)C1CC1 (stereo not drawn)	none
Cc1cccc(OCC(=O)NCc2ccc(F)cc2)c1	CHO-K1 Ca antag 24
O=C(NNC(=O)c1ccc(-n2cncn2)c([N+](=O)[O-])c1)c1ccc(Cl)cc1	none
CCN(CC)c1ccc(/C=C(\C#N)C(N)=O)cc1	none
CCC1(c2ccccc2)NC(=O)N(CC(=O)Nc2cccnc2Cl)C1=O (stereo not drawn)	none
Nc1cc(S(=O)(=O)Nc2ccccc2Cl)ccc1N1CCCCC1	none
CCN(C(=O)COC(=O)C1CC1C)c1c(N)n(Cc2ccccc2)c(=O)[nH]c1=O (stereo not drawn)	none
O=C(COC(=O)CNC(=O)c1ccc(Br)o1)Nc1ccc2c(c1)OCCO2	none
COc1ccc(CNC(=O)COC(=O)CN2C(=O)C3CC=CCC3C2=O)cc1 (stereo not drawn)	CHRM1 PAM 26.5
COc1ccc(NC(=O)CCNC(=O)C2CCN(S(=O)(=O)c3ccc(OC)cc3)CC2)cc1	none
Nc1nc(NCCCN2CCOCC2)nc(NCc2ccccc2)c1[N+](=O)[O-]	CHRM1 antagonist 66
Cc1ccc(S(=O)(=O)N2CCOCC2)cc1NC(=O)COC(=O)CCOc1ccc(C(C)(C)C)cc1	M1 ag parental 15.6
C[C@@]12C(=O)Nc3ccc(F)cc3C(=O)N1[C@H]1c3cc(Cl)ccc3OC[C@@H]1[C@@H]2c1ccccc1	none
COc1ccc(C)cc1NC(=O)CSc1nnc2ccc(-c3cccnc3)nn12	none
CCCNC(=O)Cn1c(=O)/c(=C\c2ccc(-c3ccc([N+](=O)[O-])cc3)o2)s/c1=C\C(=O)C(C)(C)C	M1 ag parental 23, CHRM1 antagonist 37, M1 ag 22
O=C(CNC(=O)c1ccccc1F)N/N=C/c1cn[nH]c1-c1ccccc1	CHRM1 antagonist 41
COc1ccc2[nH]c3c(c2c1)CCN1C(=O)N([C@@H](C)C(=O)NC2CCCCC2C)C(=O)[C@]31C (stereo partly drawn)	none
CCN(CC)c1ccc2c(Cl)c(Br)c(=O)oc2c1	M1 ag parental 53.4, CHRM1 antagonist 78.1, CHO-K1 Ca antag 73.2, M1 ag 49.3
C#CCOCCOCCOCCNc1nc(N2CCN(C(=O)CCCCCCCCCCNC(=O)Cn3cc(CCCCCN)nn3)CC2)nc(N2CCN(C(=O)CCCCCCCCCCNC(=O)[C@@H](CCC(=O)O)n3cc(CCCCCN)nn3)CC2)n1	none
O=C(O)c1ccc(N=Cc2c(O)ccc3oc4c(c23)CCCC4)cc1	none
O=c1oc2cc(O)ccc2cc1-c1nc2ccccc2o1	M1 ag parental 31.2, M1 ag 53.8
CC(Nc1ncnc2sccc12)c1ccccc1 (stereo not drawn)	M1 ag parental 16
CC(NC(=O)C1CCN(C(=O)Nc2ccccc2)CC1)c1ccccc1Cl (stereo not drawn)	none
CC(C)(C)OC(=O)C[C@@H]1C/C=C\C[C@H](CC(=O)N(CCO)Cc2ccccc2)C(=O)NCCOC1=O	none
C/C(=N\Nc1cc(C)nc(NCc2ccccc2)n1)c1ccc([N+](=O)[O-])cc1	CHRM1 antagonist 38.0
CCCN1C(=O)CC(=O)N=C1SCC(=O)Nc1ccccc1F	M1 ag parental 18
COC(=O)C1=CN(C2CC2)C=C(C(=O)OC)C1c1ccc(C(=O)OC)cc1	CHRM1 antagonist 34
O=C(COC(=O)c1ccc(F)cc1F)NC(=O)Nc1ccc2c(c1)OCCO2	none
CCOc1ccccc1-n1c(SC(C)C(=O)NCC2CCCO2)nc2ccccc2c1=O (stereo not drawn)	M1 ag 30
COc1ccc(C(=O)NC(=S)NNC(=O)c2ccccc2C)cc1	M1 ag parental 85, CHO-K1 Ca antag 24, M1 ag 85
CCCS(=O)(=O)N1CCN(CC2CC3C=CC2C3)CC1 (stereo not drawn)	M1 ag 21.9
CCOC(=O)c1c(C)[nH]c(C(=O)OCC(=O)Nc2ccc(Cl)cn2)c1C	none
Cc1ccc(S(=O)(=O)N/N=C/c2ccc(C#N)cc2)cc1	none
COc1ccc(CCNC(=O)CNS(=O)(=O)c2ccc(Cl)cc2)cc1	CHO-K1 Ca antag 24
COc1ccc(NC(=O)CN2CCN(C3c4ccccc4-c4ccccc43)CC2)c(OC)c1	CHO-K1 Ca PAM 52
COc1cc2c(cc1OC)CN(C(=S)Nc1ccccc1Cl)CC2	M1 ag parental 17
COc1ccc2c(c1OC)C(=O)N1c3ccccc3C(=O)N(c3ccccc3F)C21 (stereo not drawn)	CHRM1 antagonist 39
COc1cccc(NC(=O)NC2(C(=O)N3CCN(C)CC3)CCCCC2)c1	none
COc1cccc(CN(C)C(=O)CNC(=O)c2ccc(-c3ccccc3)cc2)c1OC	none
CC(C)(C)OC(=O)CNC(=O)c1[nH]cnc1C(=O)NCCCCCN	none
O=C1CCC2(CCCC2)c2ccccc21	none
O=C(Nc1cc(=O)c2ccccc2o1)N1CCCCC1	none
O=S(=O)(Nc1cccc(F)c1)c1cccc2nsnc12	none
O=c1c2sccc2nc(SCc2cc(=O)n3cc(Cl)ccc3n2)n1-c1ccc(F)cc1	M1 ag parental 15.1
Cn1cnc2cc(NCc3ccccc3Cl)ccc21	none
Cc1noc(C)c1CSc1nc2ccccc2[nH]1	CHRM1 antagonist 24
CCCc1cc(N2CCCC(C(=O)NCc3ccc4c(c3)OCO4)C2)n2ncnc2n1 (stereo not drawn)	CHRM1 PAM 28.1
Cc1cccc(C(=O)NN2C(=O)C3C(c4ccccc4)C=CC(c4ccccc4)C3C2=O)c1 (stereo not drawn)	CHRM1 antagonist 89
O=C(Nc1cc(=O)c2ccccc2o1)N1CCOCC1	CHRM1 antagonist 31.1
CCN(Cc1ccccc1)C(=O)COC(=O)Cc1c[nH]c2ccccc12	CHO-K1 Ca antag 25.4
CN1CCN(C(=O)C2=C[C@@H](c3ccccc3)C[C@@H](OCCCCO)O2)CC1	none
O=[N+]([O-])c1nn(-c2ccc3c(c2)OCCO3)n(O)c1=NC1CCN(Cc2ccccc2)CC1	CHRM1 antagonist 46.8
Cc1nc([N+](=O)[O-])c(SCC(O)CCl)n1Cc1ccc(Cl)cc1 (stereo not drawn)	M1 ag parental 23.1
CC1CCN(S(=O)(=O)c2ccc(NC(=O)CN3CCCC3)cc2)CC1	none
COc1ccc(CCNC(=O)c2cc(=O)c3cc(C)ccc3o2)cc1OC	M1 ag parental 17
O=C(Nc1cccc(F)c1)c1c(F)c(F)c(F)c(F)c1F	CHO-K1 Ca antag 24.1
Cc1ccc(SCC(=O)Nc2ccc(N3CCN(C)CC3)c(F)c2)c(C)c1	CHRM1 antagonist 30
COc1ccc(N2CCN(C(=O)c3ccc(COc4ccc([N+](=O)[O-])cc4)o3)CC2)cc1	CHRM1 antagonist 30
